From publication PMC5540273 (PLoS ONE, 2017)

The molecules below were run on PRP4. Conditions: concentration: 1 μM, replicates: in singlicate; n = 1.
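Also: KINOMEscan kinase panel screen.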

Row | Structure (SMILES) | %Inh
1 | CN1C(=O)C(Nc2ccc(Cl)c(C(=O)O)c2)=C(c2ccc(Cl)cc2)C1=O [SB-404290] | 0%
2 | Cn1cncc1-c1ccc2ncnc(Nc3ccc(OCc4ccccc4)cc3)c2c1 [GW320571] | 0%
3 | COc1cc2ncn(-c3cc(OCC4CCCO4)c(C(N)=O)s3)c2cc1OC (centres unmarked) [GSK204607] | 4%
4 | Cc1cccc(-c2nc(Nc3ccncc3)c3ccccc3n2)n1 [GW855857] | 17%
5 | CC1=C(C(=O)Nc2cc3cn[nH]c3cc2F)C(c2ccc(C(F)(F)F)cc2)CC(=O)N1 (centres unmarked) [GSK429286] | 7%
6 | CS(=O)(=O)c1ccc(-c2nc3n(c2-c2ccncc2)CCC3)cc1 [SKF-105942] | 11%
7 | COc1ccccc1-c1ccc2c(NC(=O)C3CC3)n[nH]c2n1 [SB-711239] | 53%
8 | COc1cc2ncnc(Nc3ccc4nc(-c5ccccc5)[nH]c4c3)c2cc1OC.Cl [GW282450] | 10%
9 | COc1cc(Nc2nccc(N3CCC(NC(=O)Nc4cc(C)ccc4C)C3)n2)cc(OC)c1OC (centres unmarked) [GSK1379762] | 43%
10 | CC(C)(C)c1ccc(C(=O)Nc2cn3cc(Cl)ccc3n2)cc1 | 0%
11 | Cl.c1ccc(-c2n[nH]cc2-c2ccnc(-c3ccc(CN4CCOCC4)cc3)c2)nc1 [GW776245] | 0%
12 | CCn1c(-c2cccnc2O)nc2cnccc21 [SB-736715] | 0%
13 | Cc1ccc(NC(=O)Nc2cc(C(C)(C)C)nn2-c2ccccc2)cc1 [GSK1014915] | 1%
14 | O=C(Nc1n[nH]c2nc(-c3nccs3)c(Br)cc12)C1CC1 [SB-742251] | 51%
15 | Cc1ccc(C(=O)Nc2ccc(Nc3ccnc4cc(-c5ccccn5)ccc34)cc2O)cc1.Cl [GW440146] | 12%
16 | O=C(Nc1n[nH]c2cc(-c3cccc(F)c3F)ccc12)C1CC1 [SB-733894] | 4%
17 | O=S(=O)(c1ccc(-c2ccnc3[nH]ccc23)cc1)N1CCCC1 [GSK846226] | 8%

Row | Structure (SMILES) | %Inh
18 | Cc1nnc(-c2ccc3occ(-c4ccc(S(C)=O)cc4)c3c2)[nH]1 (centres unmarked) | 10%
19 | COc1cccc(-c2cc(-c3c[nH]nc3-c3ccccn3)ccn2)c1 [GW680338] | 26%
20 | Cc1c(O)cccc1Nc1ccnc2ccc(C(F)(F)F)cc12.Cl [GW466413] | 4%
21 | CCCc1ccc(S(=O)(=O)NC2CCN(c3ccnc(Nc4ccc(F)cc4)n3)C2)cc1 (centres unmarked) [GSK1379715] | 20%
22 | COc1cc2nccc(Nc3ccc(NC(=O)c4ccc(C)cc4)c(O)c3)c2cc1OC.Cl [GW440132] | 2%
23 | Cn1ccc2ncnc(Oc3ccc(Nc4nc5ccccc5[nH]4)cc3)c21 | 25%
24 | Cc1csc(-c2nc(Nc3ccncc3)c3ccccc3n2)n1 [GW869640] | 0%
25 | O=C(O)COc1ncnc2cc(-c3ccc4[nH]ncc4c3)sc12 | 0%
26 | COc1ccc(C2=C(Nc3cccc(C(=O)O)c3)C(=O)NC2=O)cc1 [SB-390765] | 0%
27 | Cc1cc(-c2ccc3c(c2)CC[C@@H](N[C@@H](C)c2ccccc2)C3)cnc1N.Cl [GW412617] | 0%
28 | Nc1ncnc2[nH]c(-c3ccccc3)nc12 [AH5015] | 30%
29 | COc1ccc2nc(-c3cccc(C)n3)nc(Nc3ccncc3)c2c1 [GSK204919] | 8%
30 | Cl.Oc1ccc(-c2nc(-c3ccccc3)[nH]c2-c2ccncc2)cc1 [SB-428218] | 57%
31 | COc1cccc(NC(=O)NC2CCN(c3ccnc(Nc4ccc(F)cc4)n3)C2)c1 (centres unmarked) [GSK1379721] | 47%
32 | CS(=O)(=O)c1ccc(-c2c(-c3ncn[nH]3)sc(N3CCOCC3)c2C#N)cc1 | 0%
33 | Cn1ccc2ncnc(Oc3cccc(C(=O)Nc4ccccc4)c3)c21 | 5%
34 | CCn1c(-c2ccccn2)nc2cnccc21 [SB-736398] | 46%

The molecules below were run on T1, PYK2. Conditions: concentration: 1 μM, replicates: in singlicate; n = 1.
T1 construct: gene PTK2B

Row | Structure (SMILES) | %Inh
35 | CN1C(=O)C(Nc2ccc(Cl)c(C(=O)O)c2)=C(c2ccc(Cl)cc2)C1=O [SB-404290] | 5%
36 | Cn1cncc1-c1ccc2ncnc(Nc3ccc(OCc4ccccc4)cc3)c2c1 [GW320571] | 34%
37 | COc1cc2ncn(-c3cc(OCC4CCCO4)c(C(N)=O)s3)c2cc1OC (centres unmarked) [GSK204607] | 0%
38 | Cc1cccc(-c2nc(Nc3ccncc3)c3ccccc3n2)n1 [GW855857] | 4%
39 | CC1=C(C(=O)Nc2cc3cn[nH]c3cc2F)C(c2ccc(C(F)(F)F)cc2)CC(=O)N1 (centres unmarked) [GSK429286] | 10%
40 | CS(=O)(=O)c1ccc(-c2nc3n(c2-c2ccncc2)CCC3)cc1 [SKF-105942] | 0%
41 | COc1ccccc1-c1ccc2c(NC(=O)C3CC3)n[nH]c2n1 [SB-711239] | 0%
42 | COc1cc2ncnc(Nc3ccc4nc(-c5ccccc5)[nH]c4c3)c2cc1OC.Cl [GW282450] | 7%
43 | COc1cc(Nc2nccc(N3CCC(NC(=O)Nc4cc(C)ccc4C)C3)n2)cc(OC)c1OC (centres unmarked) [GSK1379762] | 3%
44 | CC(C)(C)c1ccc(C(=O)Nc2cn3cc(Cl)ccc3n2)cc1 | 96.6%
45 | Cl.c1ccc(-c2n[nH]cc2-c2ccnc(-c3ccc(CN4CCOCC4)cc3)c2)nc1 [GW776245] | 14%
46 | CCn1c(-c2cccnc2O)nc2cnccc21 [SB-736715] | 0%
47 | Cc1ccc(NC(=O)Nc2cc(C(C)(C)C)nn2-c2ccccc2)cc1 [GSK1014915] | 4%
48 | O=C(Nc1n[nH]c2nc(-c3nccs3)c(Br)cc12)C1CC1 [SB-742251] | 0%
49 | Cc1ccc(C(=O)Nc2ccc(Nc3ccnc4cc(-c5ccccn5)ccc34)cc2O)cc1.Cl [GW440146] | 1%
50 | O=C(Nc1n[nH]c2cc(-c3cccc(F)c3F)ccc12)C1CC1 [SB-733894] | 0%
51 | O=S(=O)(c1ccc(-c2ccnc3[nH]ccc23)cc1)N1CCCC1 [GSK846226] | 0%

Row | Structure (SMILES) | %Inh
52 | Cc1nnc(-c2ccc3occ(-c4ccc(S(C)=O)cc4)c3c2)[nH]1 (centres unmarked) | 26%
53 | COc1cccc(-c2cc(-c3c[nH]nc3-c3ccccn3)ccn2)c1 [GW680338] | 0%
54 | Cc1c(O)cccc1Nc1ccnc2ccc(C(F)(F)F)cc12.Cl [GW466413] | 0%
55 | CCCc1ccc(S(=O)(=O)NC2CCN(c3ccnc(Nc4ccc(F)cc4)n3)C2)cc1 (centres unmarked) [GSK1379715] | 0%
56 | COc1cc2nccc(Nc3ccc(NC(=O)c4ccc(C)cc4)c(O)c3)c2cc1OC.Cl [GW440132] | 12%
57 | Cn1ccc2ncnc(Oc3ccc(Nc4nc5ccccc5[nH]4)cc3)c21 | 41%
58 | Cc1csc(-c2nc(Nc3ccncc3)c3ccccc3n2)n1 [GW869640] | 0%
59 | O=C(O)COc1ncnc2cc(-c3ccc4[nH]ncc4c3)sc12 | 0%
60 | COc1ccc(C2=C(Nc3cccc(C(=O)O)c3)C(=O)NC2=O)cc1 [SB-390765] | 17%
61 | Cc1cc(-c2ccc3c(c2)CC[C@@H](N[C@@H](C)c2ccccc2)C3)cnc1N.Cl [GW412617] | 12%
62 | Nc1ncnc2[nH]c(-c3ccccc3)nc12 [AH5015] | 0%
63 | COc1ccc2nc(-c3cccc(C)n3)nc(Nc3ccncc3)c2c1 [GSK204919] | 9%
64 | Cl.Oc1ccc(-c2nc(-c3ccccc3)[nH]c2-c2ccncc2)cc1 [SB-428218] | 0%
65 | COc1cccc(NC(=O)NC2CCN(c3ccnc(Nc4ccc(F)cc4)n3)C2)c1 (centres unmarked) [GSK1379721] | 0%
66 | CS(=O)(=O)c1ccc(-c2c(-c3ncn[nH]3)sc(N3CCOCC3)c2C#N)cc1 | 0%
67 | Cn1ccc2ncnc(Oc3cccc(C(=O)Nc4ccccc4)c3)c21 | 0%
68 | CCn1c(-c2ccccn2)nc2cnccc21 [SB-736398] | 9%
